The source of these data is PubChem BioAssay.

One assay deals with Albumin (Bos taurus) (UniProt P02769). The assay can be described thus: bovine serum albumin binders on microarray, profiling panel, artefact control for SMM control protein annotation, biochemical, small-molecule microarray, Alexa647 label, 635/667 nm fluorescence (AID 1118).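 Also: score merges 667 nm emission intensity and signal-to-noise per printed compound spot.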 Particulars: BSA-A647 binding, fluorescence 635 nm, higher = more signal.
Chain of Albumin (Bos taurus) (P02769 whole entry, looked up): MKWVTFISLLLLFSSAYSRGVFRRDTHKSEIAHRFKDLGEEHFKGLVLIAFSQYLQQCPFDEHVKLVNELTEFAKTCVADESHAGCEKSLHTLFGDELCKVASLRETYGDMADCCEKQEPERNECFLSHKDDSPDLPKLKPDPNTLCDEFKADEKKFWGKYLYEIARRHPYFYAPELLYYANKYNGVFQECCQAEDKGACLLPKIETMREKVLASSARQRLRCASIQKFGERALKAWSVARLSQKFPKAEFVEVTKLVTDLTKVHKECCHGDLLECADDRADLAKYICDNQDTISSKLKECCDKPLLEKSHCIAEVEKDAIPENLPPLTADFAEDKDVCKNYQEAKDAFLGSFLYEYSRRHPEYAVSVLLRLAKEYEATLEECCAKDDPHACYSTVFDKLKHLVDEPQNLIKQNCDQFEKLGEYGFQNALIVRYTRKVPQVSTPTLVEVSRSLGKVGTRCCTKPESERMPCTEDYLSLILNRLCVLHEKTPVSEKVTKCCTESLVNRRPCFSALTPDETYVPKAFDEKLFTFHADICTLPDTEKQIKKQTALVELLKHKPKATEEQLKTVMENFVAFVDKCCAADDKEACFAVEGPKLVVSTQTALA
A short description of assay [1]: small-molecule microarray binders of probe aXIP, primary screen, biochemical, NeuroSMM set, 635/667 nm fluorescence (AID 1119).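 Also: probe is the protein aXip251-270 applied at 1 µg/mL to compound-printed slides; binding of probe to printed compounds measured as 667 nm fluorescence plus signal to noise.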 The following applies: higher = more signal, called active from +8 up or from −8 down.
Assay [2] is described as follows: small-molecule binders of probe aNOTCH3, primary screen, biochemical, small-molecule microarray, 635/667 nm fluorescence (AID 1120).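 Also: probe is a biotin-tagged antibody raised against NOTCH3 rather than NOTCH3 protein; score merges spot fluorescence near 667 nm with spot signal to noise.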 Particulars: higher = more signal.
The nature of assay [3]: small-molecule binders of probe aNOTCH2, primary screen, biochemical, small-molecule microarray, 635/667 nm fluorescence (AID 1121).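 Also: score merges feature fluorescence read at 667 nm with its signal to noise.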 The following applies: higher = more signal.
Assay [4] concerns the target Carbonic anhydrase 2 (Homo sapiens) (UniProt P00918). The assay can be described thus: CAII small-molecule binders, profiling panel, biochemical, small-molecule microarray, Alexa647-labelled CAII (AID 1122). The following applies: CAII-A647 binding fluorescence, higher = more signal.
Assay [5] in a line: COS7 lysate on small-molecule microarray, probe aHis, 635 nm (AID 1123).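 Also: z-score combines 667nm fluorescence intensity with signal-to-noise per printed compound spot.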 The following applies: COS7 cell lysate, fluorescence, higher = more signal.
Assay [6] can be described thus: compound binding in COS7 lysate, probe aLAP1, primary screen, cell lysate, small-molecule microarray (AID 1124).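 Also: lysate comes from COS7 cells expressing LAP1 and is applied at 0.3 µg/mL; score merges spot fluorescence near 667 nm with signal-to-noise over triplicate slides.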 Particulars: probe aLAP1, fluorescence, higher = more signal.
The next assay relates to Sam68 (KHDRBS1). As to the kind of experiment: Sam68 small-molecule binders, primary screen, biochemical, small-molecule microarray, 635 nm fluorescence (AID 1125).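 Also: score merges 667 nm channel intensity with signal to noise over triplicate slides.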 Particulars: small-molecule microarray binding, higher = more signal.
Assay [7] deals with Chordin-like protein 2 (CHRDL2). As to the kind of experiment: CHRDL2 small-molecule binders, primary screen, biochemical, small-molecule microarray, 635 nm fluorescence (AID 1126).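 Also: printed compound slides probed with Chrdl2 protein at 4 µg/mL for 1 h at 4 C; score merges 667 nm emission intensity with signal to noise over three replicate slides.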 Particulars: small-molecule microarray binding, fluorescence 635 nm; higher = more signal.
Assay [8] deals with Concanavalin-A (Canavalia ensiformis) (UniProt P02866). As to the kind of experiment: ConA small-molecule binders, primary screen, artefact control for SMM control protein annotation, biochemical, small-molecule microarray, Alexa647 label, 635 nm (AID 1127).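 Also: z combines 667 nm emission intensity with signal-to-noise across three replicate slides.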 The following applies: ConA-A647 binding fluorescence, higher = more signal.
Chain of Concanavalin-A (Canavalia ensiformis) (P02866 whole entry, looked up): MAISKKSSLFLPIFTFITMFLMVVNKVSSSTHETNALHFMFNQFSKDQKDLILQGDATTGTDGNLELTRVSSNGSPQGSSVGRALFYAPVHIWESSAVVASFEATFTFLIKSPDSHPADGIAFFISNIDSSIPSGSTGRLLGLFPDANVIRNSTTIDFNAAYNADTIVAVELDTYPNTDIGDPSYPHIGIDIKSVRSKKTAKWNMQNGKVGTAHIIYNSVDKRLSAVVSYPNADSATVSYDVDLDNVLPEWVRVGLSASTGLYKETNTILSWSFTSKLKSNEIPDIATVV
Assay [9] is described as follows: anti-His antibody binders, primary screen, artefact control for SMM control protein annotation, biochemical, small-molecule microarray, 635 nm fluorescence (AID 1128).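 Also: score merges feature fluorescence with signal-to-noise for each printed compound spot.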 Particulars: anti-His Alexa647 antibody binding, higher = more signal.
For assay [10], the system named is Human papillomavirus type 1a E7 protein (residues 1-88). The assay can be described thus: HPV1a E7 small-molecule binders, primary screen, biochemical, small-molecule microarray, residues 1-88, 635 nm (AID 1129). Particulars: small-molecule microarray binding, fluorescence 635 nm; higher = more signal.
Assay [11] deals with Focal adhesion kinase 1 (Homo sapiens) (UniProt Q05397). As to the kind of experiment: small-molecule microarray binders of FAK, primary screen, biochemical, 635/667 nm fluorescence, BSA, DTT (AID 1130).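 Also: composite of spot emission at 667 nm and signal to noise over triplicate slides.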 The following applies: PTK2 binding, 635 nm fluorescence, higher = more signal.
Chain of Focal adhesion kinase 1 (Homo sapiens) (Q05397 whole entry, looked up): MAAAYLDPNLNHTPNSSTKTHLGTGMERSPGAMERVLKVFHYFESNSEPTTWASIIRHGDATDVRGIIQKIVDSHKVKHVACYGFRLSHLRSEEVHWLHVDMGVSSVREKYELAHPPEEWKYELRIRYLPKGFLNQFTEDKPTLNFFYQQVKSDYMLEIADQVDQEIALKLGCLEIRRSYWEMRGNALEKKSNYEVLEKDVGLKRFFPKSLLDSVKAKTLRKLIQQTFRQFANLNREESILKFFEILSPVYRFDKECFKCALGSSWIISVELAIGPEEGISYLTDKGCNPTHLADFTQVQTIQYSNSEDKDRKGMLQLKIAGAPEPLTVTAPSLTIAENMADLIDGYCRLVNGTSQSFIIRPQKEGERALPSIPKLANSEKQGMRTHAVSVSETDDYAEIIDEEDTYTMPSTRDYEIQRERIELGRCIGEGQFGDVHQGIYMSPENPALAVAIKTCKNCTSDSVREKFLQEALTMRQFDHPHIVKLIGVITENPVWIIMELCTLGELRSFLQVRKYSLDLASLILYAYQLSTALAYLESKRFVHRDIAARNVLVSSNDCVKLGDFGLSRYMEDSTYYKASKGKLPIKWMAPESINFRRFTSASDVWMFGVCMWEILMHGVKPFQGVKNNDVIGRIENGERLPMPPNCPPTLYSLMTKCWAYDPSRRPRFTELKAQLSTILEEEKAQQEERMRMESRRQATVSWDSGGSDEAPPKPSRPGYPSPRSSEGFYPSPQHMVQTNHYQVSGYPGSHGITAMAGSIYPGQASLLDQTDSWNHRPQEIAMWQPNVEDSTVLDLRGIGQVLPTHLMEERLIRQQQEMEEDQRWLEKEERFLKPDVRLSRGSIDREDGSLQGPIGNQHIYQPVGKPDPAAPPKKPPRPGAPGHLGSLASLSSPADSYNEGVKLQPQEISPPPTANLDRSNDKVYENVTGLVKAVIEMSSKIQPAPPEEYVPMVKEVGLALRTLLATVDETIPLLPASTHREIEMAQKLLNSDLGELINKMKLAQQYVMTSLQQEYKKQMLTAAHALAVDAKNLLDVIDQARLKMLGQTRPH
Assay [12] deals with Fibrinogen (Alexa647-labelled). The assay can be described thus: fibrinogen binders on compound microarrays, profiling panel, artefact control for SMM control-protein annotation, biochemical, small-molecule microarray, 635/667 nm fluorescence (AID 1131).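 Also: z-score merges 667 nm fluorescence with per-spot signal-to-noise over triplicate slides.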 Particulars: fibrinogen-A647 binding fluorescence, higher = more signal.
For assay [13], the target named is Follistatin (Homo sapiens) (UniProt P19883). The assay can be described thus: follistatin binders on small-molecule microarrays, primary screen, biochemical, small-molecule microarray, 635/667 nm fluorescence (AID 1132). The following applies: FST binding, 635 nm fluorescence, higher = more signal.
Chain of Follistatin (Homo sapiens) (P19883 whole entry, looked up): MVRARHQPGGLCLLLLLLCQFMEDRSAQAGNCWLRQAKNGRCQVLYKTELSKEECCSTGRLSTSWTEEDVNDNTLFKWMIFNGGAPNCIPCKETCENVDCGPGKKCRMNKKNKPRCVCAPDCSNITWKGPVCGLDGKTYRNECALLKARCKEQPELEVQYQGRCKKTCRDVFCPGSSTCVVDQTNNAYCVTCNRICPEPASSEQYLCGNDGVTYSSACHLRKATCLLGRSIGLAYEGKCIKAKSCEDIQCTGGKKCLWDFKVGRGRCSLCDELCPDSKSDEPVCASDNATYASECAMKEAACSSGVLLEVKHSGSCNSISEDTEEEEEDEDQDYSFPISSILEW
Assay [14] has as its target Fibroblast growth factor 2 (Homo sapiens) (UniProt P09038). As to the kind of experiment: FGF2 binders on small-molecule microarrays, primary screen, biochemical, small-molecule microarray, 635/667 nm fluorescence (AID 1133). Particulars: small-molecule microarray binding, FGF2, fluorescence 635/667; higher = more signal.
Assay [15] is described as follows: mitochondrial membrane potential change in A549 cells, profiling panel, cell-based, JC-1 fluorescence, basal, 24 h, 100 nL (AID 1138).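 Also: A549 lung adenocarcinoma cells under basal conditions with no added stimulus; test concentration not given here.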 Particulars: higher = more signal.
In a further assay the test system is Lefty1. As to the kind of experiment: Lefty1 binders on small-molecule microarrays, primary screen, biochemical, small-molecule microarray, 635/667 nm fluorescence (AID 1139). Particulars: small-molecule microarray binding, fluorescence 635/667; higher = more signal.
For assay [16], the system named is wheat germ agglutinin (Triticum aestivum), Alexa647-labelled. The assay can be described thus: wheat germ agglutinin binders on compound microarrays, profiling panel, artefact control for SMM control-protein annotation, biochemical, small-molecule microarray, 635/667 nm fluorescence (AID 1140).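 Also: score merges 667 nm feature emission with signal to noise over triplicate slides.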 Particulars: WGA-A647 binding, 635 nm fluorescence, higher = more signal.

Assay [17] deals with Luciferin 4-monooxygenase (Photinus pyralis) (UniProt P08659). The assay can be described thus: firefly luciferase enzyme inhibitors, primary screen, biochemical, luminescence, purified enzyme, 2006 set (AID 1141).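 Also: cell-free assay with purified firefly luciferase at 100 ng per well in PBS; test concentration not given here.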 The following applies: SteadyGlo luminescence, 30 min, higher = more signal, called active from +8 up or from −8 down.
Chain of Luciferin 4-monooxygenase (Photinus pyralis) (P08659 whole entry, looked up): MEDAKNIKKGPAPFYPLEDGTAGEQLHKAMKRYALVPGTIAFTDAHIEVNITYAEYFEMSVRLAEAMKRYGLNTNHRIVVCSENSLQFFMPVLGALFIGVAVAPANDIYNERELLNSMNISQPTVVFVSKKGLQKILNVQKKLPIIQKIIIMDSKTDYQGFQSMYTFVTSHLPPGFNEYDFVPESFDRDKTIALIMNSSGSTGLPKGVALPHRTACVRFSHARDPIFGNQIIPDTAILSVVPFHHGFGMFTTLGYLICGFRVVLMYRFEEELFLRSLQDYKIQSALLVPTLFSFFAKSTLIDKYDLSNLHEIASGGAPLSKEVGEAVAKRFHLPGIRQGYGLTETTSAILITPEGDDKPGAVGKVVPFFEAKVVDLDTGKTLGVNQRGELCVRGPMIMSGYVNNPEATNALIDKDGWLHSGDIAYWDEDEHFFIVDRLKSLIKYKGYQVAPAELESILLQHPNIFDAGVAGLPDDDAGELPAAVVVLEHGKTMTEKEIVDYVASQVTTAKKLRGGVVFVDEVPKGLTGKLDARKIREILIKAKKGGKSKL

Activity calls are given as the source filed them.

Chain of Fibroblast growth factor 2 (Homo sapiens) (P09038 whole entry, looked up): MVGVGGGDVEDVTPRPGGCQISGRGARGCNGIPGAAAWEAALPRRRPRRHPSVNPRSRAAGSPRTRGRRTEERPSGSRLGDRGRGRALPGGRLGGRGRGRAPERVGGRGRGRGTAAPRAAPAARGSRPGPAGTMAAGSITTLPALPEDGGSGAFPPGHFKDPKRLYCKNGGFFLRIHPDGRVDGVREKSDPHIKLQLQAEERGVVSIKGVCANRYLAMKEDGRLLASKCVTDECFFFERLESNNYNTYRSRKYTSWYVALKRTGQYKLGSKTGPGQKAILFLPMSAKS

For `NC(=O)[C@H]1[C@@H]2C(=O)O[C@@H](c3ccccc3)[C@@H](c3ccccc3)N2[C@@H](c2ccc(OCCO)cc2)[C@]12C(=O)Nc1ccc(C#CCCO)cc12`, the composite z-score with Albumin (Bos taurus) worked out at 0.586; in assay [2], 0.0203; in assay [3] it was 0.0252; in assay [4] it was 0.537; in [5], 1.26; in [6] it was 0.204. In addition, the composite z-score with Sam68 (KHDRBS1) was determined as 1.16; in assay [7], 0.0273; in [8], 1.07; in assay [9] it was 0.92; in assay [10], 1.18; in assay [11] it was 0.798. Also, the composite z-score came out at 0.746 in [12]; 1.13 in assay [13]; 0.35 in assay [14]; 0.551 in the assay with Lefty1; 0.9 in [16]. In assay [1], the composite Z-score is 0.988 (inactive). For the same compound, the z-score in assay [15] is -0.262; in [17], -1.05 (inactive).
As to `O=C1[C@H]2C=C(I)[C@H](C[C@@H]2OCCOCCO)[C@@]12CO2`, the composite z-score in the assay with Albumin (Bos taurus) is -0.35; in assay [2] it was -0.0299; in [3], -0.173; in assay [4], -0.0167; in [5] it was -0.477; in assay [6] it was 0.072. For the same compound, the composite z-score with Sam68 (KHDRBS1) was 0.807; in assay [7], 0.466; in [8], 0.2; in [9] it was -0.0655; in [10], 0.747; in [11] it was 0.0017. The composite z-score in assay [12] is 0.0216; in assay [13], 0.697; in [14], 0.952; in the assay on Lefty1 it was 0.858; in assay [16] it was -0.12. Also, the composite Z-score in assay [1] is -0.175 (inactive). Moreover, the z-score was -0.43 in assay [15] and 0.818 (inactive) in [17].
Consider `Cc1ccc(S[C@]2(C(=O)NCC(F)(F)F)CC(=O)N(Cc3cc(C(F)(F)F)cc(C(F)(F)F)c3)[C@@H]2c2ccc(CO)cc2)cc1`, for which the composite z-score with Albumin (Bos taurus) is -0.658; in assay [2], -0.229; in [3], -0.164; in assay [4], 0.802; in assay [5], -0.551; in [6] it was -0.238. Besides, the composite z-score was -0.36 in the assay with Sam68 (KHDRBS1); -1.19 in [7]; -0.183 in [8]; 1.86 in [9]; -1.33 in assay [10]; -0.237 in assay [11]. Further, the composite z-score in [12] is -1.09; in assay [13], -0.192; in assay [14] it was -0.897; in the assay on Lefty1 it was -0.126; in [16], -0.744. The composite Z-score in assay [1] was -0.0775 (inactive). The results for the z-score in assay [15] and in [17] were 0.0304 and -0.46 (inactive), respectively.
`O=C1O[C@@H](c2ccccc2)[C@@H](c2ccccc2)N2[C@@H](c3ccc(O)cc3)[C@]3(C(=O)Nc4ccc(C#CCCO)cc43)[C@@H](C(=O)N3CCN(c4ncccn4)CC3)[C@H]12`: the composite z-score in the assay with Albumin (Bos taurus) is -0.777; in assay [2], 0.148; in [3], -0.457; in assay [4], 0.523; in [5], 0.457; in assay [6], -0.143. Besides, the composite z-score in the assay with Sam68 (KHDRBS1) is 1.11; in assay [7] it was 1.14; in assay [8] it was 1.12; in assay [9], 1.56; in [10] it was 1.14; in [11], 0.165. Moreover, the composite z-score in assay [12] worked out at 0.512; in assay [13] it was 1.37; in [14], 1.68; with Lefty1, 0.952; in assay [16] it was 0.0869. In addition, in [1], the composite Z-score was 0.698 (inactive). Besides, the z-score in [15] was -1.25; in assay [17], 0.764 (inactive).
In the case of `O=C(NCCN1CCOCC1)[C@@H]1c2ccccc2C(=O)N(Cc2ccccc2Cl)[C@H]1c1ccc(CO)cc1`, the composite z-score is -0.281 with Albumin (Bos taurus); -0.224 in assay [2]; -0.0986 in [3]; 0.667 in assay [4]; 0.0465 in assay [5]; 1.67 in assay [6]. The composite z-score in the assay on Sam68 (KHDRBS1) is -0.721; in [7] it was -0.761; in assay [8], -1.19; in [9], -1.29; in [10], -0.867; in [11], 0.0685. Also, the composite z-score in assay [12] is -0.542; in assay [13], -0.163; in [14] it was -0.976; with Lefty1, -1.19; in assay [16], 0.0616. Further, the composite Z-score in assay [1] was 0.239 (inactive). For the same compound, the z-score in assay [15] is 1.79; in assay [17], 0.645 (inactive).
As to `CC(C)C(CO)N1C(=O)[C@@H]2C3C(=O)OCCC/C=C\[C@H]3OC23C=CCN(c2ccc4ccccc4c2)C(=O)[C@@H]13` (stereo not given in full), the composite z-score with Albumin (Bos taurus) was 0.974; in [2], -0.0716; in [3], -0.156; in [4], 0.941; in assay [5], -0.201; in assay [6], -0.18. The composite z-score is -1.02 in the assay with Sam68 (KHDRBS1); -1.28 in [7]; -0.612 in assay [8]; -0.236 in assay [9]; -0.696 in [10]; 0.374 in assay [11]. Moreover, the composite z-score in assay [12] is -1.62; in assay [13] it was -0.0619; in assay [14], -1.02; in the assay with Lefty1 it was 0.0124; in [16], 0.562. Moreover, in assay [1], the composite Z-score was 0.503 (inactive). Moreover, the z-score in assay [15] was 0.723; in [17], -0.526 (inactive).
